Test results reported in the supplement of paper PMC10849652.
Targets with a hit are over-represented here; the source holds about 8,800 in all. About 0.5% of all pairs of compound and target were hits. Values without a mark were called inactive.

Tests used:
Test in all cases: log2 fold change, soluble protein after heating vs DMSO (PISA); higher = thermal stabilisation; K562 lysate, 10 uM; active = over 0.2 and 3.5 SD of the protein, either way, in both replicates (recomputed)
ibrutinib = compound: C=CC(=O)N1CCC[C@@H](n2nc(-c3ccc(Oc4ccccc4)cc3)c3c(N)ncnc32)C1 [ibrutinib]
In short: (§1)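 K562 pellets were dounce-homogenised in PBS pH 7.4 containing 1 mM MgCl2, and the crude extract, at 1 mg/mL protein, was exposed to 10 μM compound for 30 min. Aliquots were heated for 3 min across 48°C-58°C, pooled, brought to 0.5% NP-40 at 4°C and spun at 21,000xg for 90 min, with the supernatant taken as soluble protein. TMTpro 16plex LC-MS/MS with equalised channel sums quantified that protein. Values are log-two fold changes in thermal stability relative to solvent controls, taken from duplicates.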

[1] = compound: CC(=O)c1cnc2ccc(-c3cc(Cl)c(O)c(Cl)c3)nc2c1N[C@H]1CC[C@H](CN(C)C)CC1
In short: as §1

ralimetinib = compound: CC(C)(C)Cn1c(N)nc2ccc(-c3[nH]c(C(C)(C)C)nc3-c3ccc(F)cc3)nc21 [ralimetinib]
In short: as §1

[2] = compound: CC(C)(O)CC(=O)NCCn1ccc2ncnc(Nc3ccc(Oc4cccc(C(F)(F)F)c4)c(Cl)c3)c21
In short: as §1

[3] = compound: CC(C)C1=C2N=C(C=C(N2N=C1)NCC3=CC=CC=C3)NCCCCCCN
In short: as §1

[4] = compound: CC1=C(C(CC(=O)N1)C2=CC=C(C=C2)C(F)(F)F)C(=O)NC3=C(C=C4C(=C3)C=NN4)F
In short: as §1

[5] = compound: CC1=C(C2=C(C=C1)C(=O)C3=CC=CC=C3N2CCCN)C
In short: as §1

[6] = compound: CC1=C(C=C(C=C1)NC(=O)C2=CC(=CC=C2)C(C)(C)C#N)NC3=CC4=C(C=C3)N=CN(C4=O)C
In short: as §1

[7] = compound: CC1=C(C=C(C=C1)NC(=O)C2=CC(=CC=C2)N(C)C)NC(=O)C3=CC=C(C=C3)O
In short: as §1

[8] = compound: CC1=CC=C(C=C1)SC2=C3C=C(SC3=CN=C2)C(=O)N
In short: as §1

UniProt Q96IV0, sequence (Q96IV0 whole entry, looked up): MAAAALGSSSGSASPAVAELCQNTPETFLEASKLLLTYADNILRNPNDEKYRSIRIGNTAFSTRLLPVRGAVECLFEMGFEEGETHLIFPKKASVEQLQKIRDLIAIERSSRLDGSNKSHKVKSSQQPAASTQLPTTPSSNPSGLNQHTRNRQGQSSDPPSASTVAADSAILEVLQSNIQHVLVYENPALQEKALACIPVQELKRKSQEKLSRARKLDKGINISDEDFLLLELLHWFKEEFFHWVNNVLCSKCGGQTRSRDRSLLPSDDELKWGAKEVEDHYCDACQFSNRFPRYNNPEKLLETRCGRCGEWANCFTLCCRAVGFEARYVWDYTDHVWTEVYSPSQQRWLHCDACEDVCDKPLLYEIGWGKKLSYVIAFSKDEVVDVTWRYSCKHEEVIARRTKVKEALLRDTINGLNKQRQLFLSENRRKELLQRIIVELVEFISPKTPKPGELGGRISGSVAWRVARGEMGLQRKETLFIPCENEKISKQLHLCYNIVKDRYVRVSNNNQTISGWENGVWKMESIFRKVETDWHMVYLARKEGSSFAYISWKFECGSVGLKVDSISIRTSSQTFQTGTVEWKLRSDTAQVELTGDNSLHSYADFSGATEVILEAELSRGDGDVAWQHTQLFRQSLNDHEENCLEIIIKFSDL
UniProt Q9BYG3, sequence (Q9BYG3 whole entry, looked up): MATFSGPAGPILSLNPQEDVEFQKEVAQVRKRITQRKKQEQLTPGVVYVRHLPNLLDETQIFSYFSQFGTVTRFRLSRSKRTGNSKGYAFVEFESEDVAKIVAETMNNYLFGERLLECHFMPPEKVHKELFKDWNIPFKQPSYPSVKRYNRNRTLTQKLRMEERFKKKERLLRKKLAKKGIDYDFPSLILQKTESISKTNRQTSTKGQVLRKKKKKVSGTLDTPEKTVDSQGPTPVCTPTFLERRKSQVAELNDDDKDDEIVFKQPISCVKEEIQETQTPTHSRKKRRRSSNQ
UniProt Q8TAT6, sequence (Q8TAT6 whole entry, looked up): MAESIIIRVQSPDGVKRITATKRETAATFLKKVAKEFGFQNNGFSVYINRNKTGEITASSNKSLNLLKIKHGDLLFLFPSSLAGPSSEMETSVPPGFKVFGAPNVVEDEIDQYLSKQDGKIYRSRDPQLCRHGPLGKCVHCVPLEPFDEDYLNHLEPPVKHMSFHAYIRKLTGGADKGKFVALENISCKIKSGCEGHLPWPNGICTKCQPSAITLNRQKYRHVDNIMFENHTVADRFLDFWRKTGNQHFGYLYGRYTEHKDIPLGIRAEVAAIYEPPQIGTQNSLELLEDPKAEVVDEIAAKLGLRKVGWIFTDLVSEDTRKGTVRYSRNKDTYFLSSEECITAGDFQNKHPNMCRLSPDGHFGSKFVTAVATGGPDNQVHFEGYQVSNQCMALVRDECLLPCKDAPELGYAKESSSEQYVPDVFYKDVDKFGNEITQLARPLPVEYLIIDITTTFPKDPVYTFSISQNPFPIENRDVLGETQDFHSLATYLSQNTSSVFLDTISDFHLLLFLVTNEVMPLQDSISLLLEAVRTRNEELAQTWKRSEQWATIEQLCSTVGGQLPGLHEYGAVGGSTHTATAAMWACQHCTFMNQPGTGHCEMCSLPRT
UniProt P03886, sequence (P03886 whole entry, looked up): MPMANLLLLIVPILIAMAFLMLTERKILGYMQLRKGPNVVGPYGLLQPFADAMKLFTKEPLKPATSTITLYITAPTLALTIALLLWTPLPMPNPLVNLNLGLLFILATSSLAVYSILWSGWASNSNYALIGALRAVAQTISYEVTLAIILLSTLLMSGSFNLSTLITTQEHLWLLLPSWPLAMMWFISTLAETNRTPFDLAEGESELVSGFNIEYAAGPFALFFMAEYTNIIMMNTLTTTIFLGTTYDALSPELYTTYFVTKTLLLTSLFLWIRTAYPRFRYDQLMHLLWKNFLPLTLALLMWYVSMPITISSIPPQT
UniProt Q8IVI9, sequence (Q8IVI9 whole entry, looked up): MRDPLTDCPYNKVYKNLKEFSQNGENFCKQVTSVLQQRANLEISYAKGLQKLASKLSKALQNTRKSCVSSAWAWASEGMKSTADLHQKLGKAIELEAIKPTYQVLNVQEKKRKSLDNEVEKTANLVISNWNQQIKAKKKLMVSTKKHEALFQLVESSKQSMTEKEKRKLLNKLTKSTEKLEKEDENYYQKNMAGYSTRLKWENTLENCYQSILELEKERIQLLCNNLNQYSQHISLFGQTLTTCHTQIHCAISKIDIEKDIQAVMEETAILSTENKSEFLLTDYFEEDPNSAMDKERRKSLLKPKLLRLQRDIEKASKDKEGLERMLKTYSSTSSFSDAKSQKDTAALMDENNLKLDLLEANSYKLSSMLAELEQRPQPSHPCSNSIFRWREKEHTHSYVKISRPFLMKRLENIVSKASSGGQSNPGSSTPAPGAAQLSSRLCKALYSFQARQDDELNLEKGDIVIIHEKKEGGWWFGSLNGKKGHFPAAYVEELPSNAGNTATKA
UniProt Q9BV86, sequence (Q9BV86 whole entry, looked up): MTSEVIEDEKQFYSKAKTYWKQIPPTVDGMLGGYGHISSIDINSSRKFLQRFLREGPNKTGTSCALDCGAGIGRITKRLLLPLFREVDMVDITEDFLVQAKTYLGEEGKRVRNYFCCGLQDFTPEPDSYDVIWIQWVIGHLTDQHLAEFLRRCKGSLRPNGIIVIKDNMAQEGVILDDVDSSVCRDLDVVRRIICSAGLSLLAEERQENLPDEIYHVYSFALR
UniProt Q9ULX3, sequence (Q9ULX3 whole entry, looked up): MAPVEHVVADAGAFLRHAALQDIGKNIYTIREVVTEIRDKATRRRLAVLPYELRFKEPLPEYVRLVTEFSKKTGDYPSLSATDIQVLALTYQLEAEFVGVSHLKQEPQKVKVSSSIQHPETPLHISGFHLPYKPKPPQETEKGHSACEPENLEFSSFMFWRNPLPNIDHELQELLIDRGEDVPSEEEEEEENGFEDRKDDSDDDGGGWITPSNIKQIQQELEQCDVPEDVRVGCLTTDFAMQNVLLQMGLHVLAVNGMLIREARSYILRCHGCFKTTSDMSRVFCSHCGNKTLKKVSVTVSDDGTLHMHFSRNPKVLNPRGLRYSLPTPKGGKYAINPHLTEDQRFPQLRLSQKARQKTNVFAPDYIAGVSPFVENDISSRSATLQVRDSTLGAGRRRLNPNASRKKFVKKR
UniProt O94916, sequence (O94916 whole entry, looked up): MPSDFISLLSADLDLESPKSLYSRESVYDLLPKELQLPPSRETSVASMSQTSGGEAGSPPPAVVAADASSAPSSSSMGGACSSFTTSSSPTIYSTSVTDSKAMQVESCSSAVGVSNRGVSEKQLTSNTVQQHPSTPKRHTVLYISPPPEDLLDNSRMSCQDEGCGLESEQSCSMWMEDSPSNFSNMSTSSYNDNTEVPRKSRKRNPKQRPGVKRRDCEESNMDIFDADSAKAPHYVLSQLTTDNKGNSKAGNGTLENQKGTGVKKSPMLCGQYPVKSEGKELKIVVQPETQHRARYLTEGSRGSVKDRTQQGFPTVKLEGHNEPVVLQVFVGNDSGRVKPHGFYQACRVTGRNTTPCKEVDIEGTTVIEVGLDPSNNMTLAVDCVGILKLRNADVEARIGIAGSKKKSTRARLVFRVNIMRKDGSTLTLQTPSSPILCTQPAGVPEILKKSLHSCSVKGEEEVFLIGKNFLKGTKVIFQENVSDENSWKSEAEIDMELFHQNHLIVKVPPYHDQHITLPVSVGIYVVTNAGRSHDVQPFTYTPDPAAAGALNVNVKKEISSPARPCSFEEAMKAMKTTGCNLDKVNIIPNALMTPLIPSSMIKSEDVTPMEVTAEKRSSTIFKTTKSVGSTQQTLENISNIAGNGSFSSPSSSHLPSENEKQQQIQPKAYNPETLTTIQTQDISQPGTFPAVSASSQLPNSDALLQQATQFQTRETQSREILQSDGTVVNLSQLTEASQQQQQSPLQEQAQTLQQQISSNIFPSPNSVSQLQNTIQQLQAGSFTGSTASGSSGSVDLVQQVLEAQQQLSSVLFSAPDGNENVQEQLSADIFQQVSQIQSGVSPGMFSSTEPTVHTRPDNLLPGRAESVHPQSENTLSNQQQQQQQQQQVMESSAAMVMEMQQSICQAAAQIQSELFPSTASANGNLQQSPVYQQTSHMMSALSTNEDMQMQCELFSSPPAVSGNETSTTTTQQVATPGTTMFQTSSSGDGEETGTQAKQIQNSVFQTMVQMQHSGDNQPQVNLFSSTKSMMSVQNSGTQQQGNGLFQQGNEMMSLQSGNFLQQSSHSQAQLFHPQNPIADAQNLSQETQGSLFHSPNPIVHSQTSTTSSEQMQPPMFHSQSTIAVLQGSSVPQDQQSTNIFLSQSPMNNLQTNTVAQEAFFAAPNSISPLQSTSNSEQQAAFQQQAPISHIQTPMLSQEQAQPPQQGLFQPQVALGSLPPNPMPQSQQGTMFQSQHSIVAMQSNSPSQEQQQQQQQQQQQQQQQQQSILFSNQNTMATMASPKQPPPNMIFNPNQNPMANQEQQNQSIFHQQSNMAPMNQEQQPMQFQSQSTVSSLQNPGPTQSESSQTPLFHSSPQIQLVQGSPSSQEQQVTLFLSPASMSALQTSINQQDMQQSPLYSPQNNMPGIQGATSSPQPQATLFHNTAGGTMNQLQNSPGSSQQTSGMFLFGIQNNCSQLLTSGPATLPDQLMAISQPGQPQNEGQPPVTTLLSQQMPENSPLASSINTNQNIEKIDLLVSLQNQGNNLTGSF
UniProt P18440, sequence (P18440 whole entry, looked up): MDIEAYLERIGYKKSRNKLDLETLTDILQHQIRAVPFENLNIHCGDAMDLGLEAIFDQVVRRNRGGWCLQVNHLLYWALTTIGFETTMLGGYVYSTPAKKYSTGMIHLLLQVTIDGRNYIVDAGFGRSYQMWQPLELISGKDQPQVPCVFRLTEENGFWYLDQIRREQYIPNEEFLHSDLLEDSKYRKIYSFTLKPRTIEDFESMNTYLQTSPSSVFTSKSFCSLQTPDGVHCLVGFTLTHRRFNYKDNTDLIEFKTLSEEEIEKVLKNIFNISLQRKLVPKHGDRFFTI

| Target | log2 fold change (ibrutinib) | log2 fold change [1] | log2 fold change (ralimetinib) | log2 fold change [2] | log2 fold change [3] | log2 fold change [4] | log2 fold change [5] | log2 fold change [6] | log2 fold change [7] | log2 fold change [8] |
| --- | --- | --- | --- | --- | --- | --- | --- | --- | --- | --- |
| MSI2 (UniProt Q96DH6) | 0.044 | -0.024 | 0.032 | -0.039 | 0.015 | -0.029 | 0.009 | -0.315 (active) | 0.03 | 0.054 |
| NGLY1 (UniProt Q96IV0) | 0 | -0.01 | 0.011 | -0.008 | 0.03 | -0.001 | -0.01 | -0.006 | 0.017 | 0 |
| MTOR (UniProt P42345) | -0.016 | 0.001 | 0.018 | -0.005 | -0.043 | 0.02 | 0.019 | 0.031 | 0.058 | -0.013 |
| MRPS12 (UniProt O15235) | -0.003 | -0.008 | 0.011 | -0.067 | 0.007 | -0.004 | -0.138 | 0.003 | -0.028 | -0.02 |
| NFATC1 (UniProt O95644) | 0.011 | 0.06 | -0.004 | -0.067 | -0.038 | 0.031 | -0.047 | 0.094 | -0.015 | -0.052 |
| MT-ND1 (UniProt P03886) | 0.032 | -0.006 | 0.061 | -0.101 | -0.052 | 0.056 | -0.007 | 0.055 | -0.005 | 0.088 |
| NPLOC4 isoform 2 (UniProt Q8TAT6) | -0.016 | -0.015 | -0.01 | -0.003 | 0.027 | -0.005 | -0.009 | 0.062 | 0.018 | -0.015 |
| MTA1 (UniProt Q13330) | -0.018 | -0.025 | 0.001 | 0.006 | -0.007 | -0.004 | 0 | -0.008 | 0.034 | -0.018 |
| NIFK (UniProt Q9BYG3) | 0.02 | -0.039 | 0.022 | 0.002 | -0.001 | 0.016 | -0.035 | -0.005 | 0.016 | 0.032 |
| OLA1 (UniProt Q9NTK5) | 0.009 | -0.002 | 0.015 | 0.03 | 0.02 | -0.023 | 0.023 | -0.004 | 0.029 | 0.014 |
| NSL1 (UniProt Q96IY1) | -0.019 | -0.002 | 0.003 | -0.052 | 0.011 | -0.066 | 0.023 | 0.009 | 0.008 | 0.036 |
| MRPL51 (UniProt Q4U2R6) | 0.02 | -0.005 | 0.048 | 0.011 | -0.038 | 0.066 | 0.006 | -0.062 | 0.051 | 0.017 |
| NTPCR (UniProt Q9BSD7) | -0.004 | 0.002 | 0.014 | 0 | 0.022 | 0.018 | 0.014 | -0.002 | 0.066 | -0.001 |
| NAT1 (UniProt P18440) | -0.089 | -0.039 | 0.062 | 0.019 | -0.035 | -0.001 | -0.048 | 0.034 | 0.009 | 0.052 |
| NAP1L5 (UniProt Q96NT1) | -0.056 | 0.018 | -0.034 | 0.034 | -0.037 | -0.036 | -0.045 | -0.13 | -0.036 | -0.009 |
| NFAT5 isoform 5 (UniProt O94916) | -0.027 | -0.029 | -0.017 | 0.129 | 0.003 | 0.112 | -0.008 | -0.081 | -0.004 | 0.032 |
| NUP188 (UniProt Q5SRE5) | -0.026 | 0.019 | 0.041 | -0.021 | -0.028 | -0.005 | 0.035 | -0.04 | 0.042 | -0.018 |
| MRPS18A isoform 2 (UniProt Q9NVS2) | -0.015 | 0.006 | -0.015 | -0.002 | -0.046 | 0.034 | -0.131 | 0.016 | 0.043 | -0.003 |
| NOB1 (UniProt Q9ULX3) | -0.005 | 0.018 | -0.028 | 0.014 | 0.013 | -0.001 | -0.046 | 0.03 | 0.019 | 0.004 |
| NTMT1 (UniProt Q9BV86) | -0.025 | 0.022 | -0.025 | -0.018 | 0 | -0.005 | -0.01 | -0.008 | 0.047 | 0.01 |
| MSH2 (UniProt P43246) | -0.009 | -0.01 | 0.019 | 0.02 | 0.019 | -0.012 | -0.014 | 0 | 0.037 | 0.019 |
| NF1 (UniProt P21359) | 0.018 | 0.02 | 0.07 | -0.03 | -0.009 | 0.004 | -0.02 | 0.041 | 0.007 | -0.032 |
| NACC1 (UniProt Q96RE7) | -0.015 | -0.001 | 0.009 | -0.003 | -0.014 | 0.039 | -0.016 | -0.022 | 0.009 | -0.022 |
| MTA3 (UniProt Q9BTC8) | -0.048 | -0.023 | 0.009 | 0.062 | 0.01 | -0.047 | 0.031 | -0.053 | -0.052 | -0.018 |
| NUDT4 (UniProt Q9NZJ9) | 0.091 | 0.022 | 0.074 | 0.067 | -0.012 | 0.017 | 0.003 | -0.105 | -0.014 | 0.058 |
| MYO9A isoform 4 (UniProt B2RTY4) | -0.057 | 0.016 | 0.022 | 0.068 | 0.03 | -0.031 | -0.142 | -0.037 | 0.043 | -0.005 |
| NONO (UniProt Q15233) | -0.013 | 0.006 | 0.008 | -0.002 | 0.006 | -0.006 | -0.006 | -0.016 | 0.015 | 0.014 |
| NOSTRIN (UniProt Q8IVI9) | 0.025 | -0.009 | 0.012 | -0.041 | -0.125 | -0.032 | -0.039 | -0.019 | 0.088 | 0.012 |
| MTCH2 (UniProt Q9Y6C9) | 0.008 | -0.022 | 0.022 | 0.023 | 0.044 | -0.019 | -0.011 | 0.043 | -0.036 | 0.031 |
| NEBL (UniProt O76041) | 0.087 | 0.052 | 0.009 | -0.003 | -0.015 | -0.037 | -0.061 | -0.006 | -0.012 | -0.025 |
